Bioassay records as filed in PubChem BioAssay.
KCNQ2 pot: KCNQ2 (rat) channel potentiation | CHO-K1 KCNQ2, FluxOR thallium flux fluorescence; active compounds read high | B-score at 10 µM | 310,000 compounds, 0.54% hits | AID 2239;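 active = fluorescence ratio B-score at least 3 SD of library B-scores, with initial fluorescence B-score within 3 of them, cut at about 5.3 in these data; same plate scores as AID 2156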;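 note: B-score of peak minus minimum over baseline fluorescence ratio after K+ and Tl+ stimulus; positive B-score means potentiation of KCNQ2 with more thallium influx and brighter signal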
KCNQ2 block: KCNQ2 (rat) channel inhibition; O88943; CHO-K1 KCNQ2, FluxOR thallium flux, 20 min; active compounds read low; B-score at 10 µM; 310,000 compounds, 1.1% hits;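 active = fluorescence ratio B-score at most minus 3 library SDs, with starting brightness B-score within 2 library SDs, cut at about -5.5 in these data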
Kir21 conf inh: confirmation of mouse Kir2.1 potassium channel inhibitors | 2,300 compounds, 41% hits | shares compounds with KCNQ2 pot | Tl flux remaining, % of negative control (active compounds read low), % at 10 µM | AID 2032 | Kir2.1-expressing cells, FluxOR thallium flux fluorescence; active compounds read low;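 active = Primary-screen hit whose thallium flux fell at least 3 control SD below untreated wells in both duplicates, with normal baseline fluorescence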;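 note: 0% = blank wells without stimulus and 100% = stimulated no-compound controls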
HEK293 Tl flux: counter-screen for Kir2.1 inhibitors: effect in parental HEK293 cells; shares compounds with KCNQ2 pot; FluxOR thallium flux fluorescence; 0% = unstimulated blank wells; FluxOR signal as % of negative control (100 = no effect), % at 10 µM; 2,300 compounds, 19% hits; AID 2105;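 active = dye signal at least 3 control SD above or below untreated wells in both duplicates, raw fluorescence within 3, either direction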;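 note: percent is based on the flux ratio of peak minus minimum fluorescence over baseline F0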
CHO-K1 ctr: alters thallium flux in parental CHO-K1 cells, KCNQ2 counter-screen | shares compounds with KCNQ2 pot | FluxOR thallium flux fluorescence; zero = vehicle mean+3SD, 100% = vehicle-minus-blank window | activity increase over 3SD of controls, % at 10 µM | 1,200 compounds, 43% hits | AID 2282;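 active = signal rise of at least 3 SD above the untreated control mean, in both duplicate wells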;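 note: counter screen of KCNQ2 potentiator hits so any rise reflects channel-independent effects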
KCNQ1 sel pot: tests whether KCNQ2 potentiators also act on human KCNQ1 | shares compounds with KCNQ2 pot | CHO KCNQ1 stable, FluxOR thallium flux fluorescence; beyond 3SD, as % of vehicle-control signal | activation over 3SD threshold, % at 10 µM | 1,200 compounds, 28% hits;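 active = fluorescence ratio rise of at least 3 SD of vehicle wells above their mean, in both replicate wells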;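 note: 0% = vehicle mean plus 3 SD and 100% = vehicle minus unstimulated blank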
KCNQ2 pot conf: rat KCNQ2 channel potentiator confirmation. AID 2287. potentiation, less the hit threshold, % at 10 µM. 1,200 compounds, 68% hits. CHO-KCNQ2 cells, FluxOR thallium flux fluorescence. shares compounds with KCNQ2 pot;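 active = fluorescence ratio rising 3 SD or more over the vehicle control mean in both replicates, plus primary screen hit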;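 note: peak minus minimum thallium fluorescence divided by baseline after K/Tl stimulus; 0% = vehicle mean plus 3 SD and 100% = vehicle minus unstimulated blank difference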
Kir21 spec: tests whether KCNQ2 potentiators also affect mouse Kir2.1; shares compounds with KCNQ2 pot; HEK293 Kir2.1, FluxOR thallium flux fluorescence; activity over 3SD threshold, % at 10 µM; 1,200 compounds, 2% hits; AID 2345;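 active = fluorescence ratio rise of at least 3 SD above the vehicle-control mean, seen in both replicates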;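 note: 0% = vehicle mean plus 3 SD and 100% = vehicle minus no-stimulus blank window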
KCNQ2 W236L MoA: rat KCNQ2 W236L mutant potentiation by KCNQ2 potentiators; CHO KCNQ2-W236L, automated patch clamp current; shares compounds with KCNQ2 pot; current increase over 3SD of negative controls (%), active compounds read high, % at 25 µM; AID 2558; 940 compounds, 10% hits;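 active = current increase at least 3 SD of the untreated controls above them in both duplicate recordings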
Target sequence (O88943 whole entry W236L, looked up): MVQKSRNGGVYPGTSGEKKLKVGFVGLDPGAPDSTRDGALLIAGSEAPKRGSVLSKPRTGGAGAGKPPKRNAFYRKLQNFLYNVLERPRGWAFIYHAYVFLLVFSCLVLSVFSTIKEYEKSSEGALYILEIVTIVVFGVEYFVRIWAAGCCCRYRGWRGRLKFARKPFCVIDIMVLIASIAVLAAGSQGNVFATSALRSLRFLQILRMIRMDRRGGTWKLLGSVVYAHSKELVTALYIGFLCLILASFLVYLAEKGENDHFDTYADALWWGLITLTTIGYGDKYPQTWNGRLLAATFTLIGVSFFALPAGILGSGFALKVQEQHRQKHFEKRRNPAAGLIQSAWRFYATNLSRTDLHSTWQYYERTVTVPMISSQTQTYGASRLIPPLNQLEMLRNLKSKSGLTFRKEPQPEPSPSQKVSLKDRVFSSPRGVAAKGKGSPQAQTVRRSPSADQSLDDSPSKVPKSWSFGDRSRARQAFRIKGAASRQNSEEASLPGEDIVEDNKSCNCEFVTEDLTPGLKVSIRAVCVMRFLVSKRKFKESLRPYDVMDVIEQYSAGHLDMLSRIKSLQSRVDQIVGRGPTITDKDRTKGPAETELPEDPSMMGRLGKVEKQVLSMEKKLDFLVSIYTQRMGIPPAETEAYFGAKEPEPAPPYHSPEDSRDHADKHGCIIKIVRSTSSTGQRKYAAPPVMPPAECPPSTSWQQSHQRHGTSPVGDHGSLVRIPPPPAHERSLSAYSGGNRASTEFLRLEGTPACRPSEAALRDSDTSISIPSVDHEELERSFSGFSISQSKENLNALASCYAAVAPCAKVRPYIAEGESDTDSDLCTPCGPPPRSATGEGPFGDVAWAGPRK
An asterisk follows results filed as active; i = inactive; x = no result given. A selection: hits, their analogues and other compounds. The true share with any hit is near 1.6%.

SMILES	KCNQ2 pot	KCNQ2 block	Kir21 conf inh	HEK293 Tl flux	others
COc1ccc(CCNC(=O)CO/N=C/c2cc3c(cc2Br)OCO3)cc1OC	x	i	x	x
COc1ccc(CNc2nc3ccccc3n2CCN2CCCCC2)cc1	x	i	x	x
COc1ccc(S(=O)(=O)Nc2c(NC3CCCCC3)c3ccccc3oc2=O)cc1	x	i	x	x
CC(OC(=O)CNS(=O)(=O)c1ccc(C#N)cc1)C(=O)Nc1cccc(C#N)c1 (centres undefined)	0.23	i	x	x
CC1SC(=Nc2ccccc2)N(S(=O)(=O)c2ccccc2)C1=O (centres undefined)	0.22	i	x	x
O=c1c2cccnc2[nH]c(=S)n1CCC1=CCCCC1	12*	i	i	278%*	CHO-K1 ctr=7.6*;KCNQ1 sel pot=-14;KCNQ2 pot conf=48*;Kir21 spec=-23;KCNQ2 W236L MoA=i
Cc1ccc(C(C)C)cc1S(=O)(=O)NCc1ccccn1	x	i	67%*	i
OC1(c2ccc(Cl)cc2)CCN(Cc2c[nH]c3ccccc23)CC1	0.38	i	34%*	i
CCN(CC)CCNc1nc2nonc2nc1NCCN(CC)CC	0.72	i	x	x
Cc1ccc(-n2cc(CNCCCn3ccnc3C)c(-c3ccc(F)cc3)n2)cc1	x	i	60%*	i
CC(=O)c1c(C)[nH]c(-c2ccccc2)nc1=S	6*	i	i	168%*	CHO-K1 ctr=41*;KCNQ1 sel pot=-4;KCNQ2 pot conf=-2;Kir21 spec=-24;KCNQ2 W236L MoA=i
CC(C)OC(=O)CSc1nc(N2CCOCC2)c2c(c1C#N)CC(C)(C)OC2	1.4	i	x	x
Cc1c(-c2cccc(Cl)c2)nc2ccccc2c1C(=O)OC/C(O)=C(\C#N)c1nc2ccccc2[nH]1	x	i	x	x
COc1ccccc1NC(=O)c1ccc2c(O)c(S(=O)(=O)c3ccccc3)c(=O)[nH]c2c1	0.57	i	x	x
COc1ccc(S(=O)(=O)N2CCCCCC2)cc1C(=O)N(C)Cc1ccc(C)cc1	x	i	x	x
COc1ccc(C(C)C)cc1S(=O)(=O)N1CCN(C)CC1	13*	i	i	i	CHO-K1 ctr=48*;KCNQ1 sel pot=-9;KCNQ2 pot conf=-18;Kir21 spec=-36
CC(Oc1ccc(Cl)cc1)c1ccnn1S(=O)(=O)c1ccc(Cl)cc1 (centres undefined)	x	i	x	x
COc1cc(CNC(C)(C)CO)cc(Br)c1OCc1ccccc1	1.4	i	x	x
C=CCn1c(COc2ccccc2)nnc1SCc1ccc(C#N)cc1	x	i	45%*	69%*
CCn1c(SCC(=O)c2ccccc2)nc2ccccc2c1=O	0.74	i	x	x
CC(NS(=O)(=O)c1c(N)n(C)c(=O)n(C)c1=O)c1ccccc1 (centres undefined)	0.32	i	x	x
O=C(O)CCCn1cc(NC(=O)c2ccc(Br)o2)cn1	x	i	x	x
COc1ccc(/C=N/Nc2cc(C)nc3c(C)cccc23)cc1	x	i	x	x
Cc1c(NC(=O)C(C)OC(=O)c2ccc(Br)o2)c(=O)n(-c2ccccc2)n1C (centres undefined)	0.38	i	x	x
O=C(O)c1ccccc1NC(=O)C(c1ccccc1)c1ccccc1	1.4	i	x	x
SMILES	KCNQ2 pot	KCNQ2 block	Kir21 conf inh	HEK293 Tl flux	others
C=CCN(C)CC/C=C1\c2ccccc2CSc2ccccc21	x	i	x	x
Cc1ccccc1OCC(O)CN1CCN(CCN2C(=O)c3cccc4cccc(c34)C2=O)CC1 (centres undefined)	x	i	x	x
Cc1cc(C(C)(C)C)oc1C(=O)N(CC(=O)NC1CCCC1)c1ccc(F)cc1	x	i	x	x
COc1ccccc1C(=O)N/C(=C\c1ccc(Br)cc1)C(=O)NCCO	x	i	x	x
CSc1ccc(CN2CCC(CO)(CCOc3ccccc3)CC2)cc1	0.62	i	42%*	i
COc1ccc(C[C@H]2CN3C(=NC[C@H]3Cc3ccccc3)N2CCNC(=O)c2ccc(C)c(Br)c2)cc1	x	i	28%*	i
CCCc1nc(SCC(=O)c2ccccc2)c2c(=O)n(C)c(=O)n(C)c2n1	25*	i	i	i	CHO-K1 ctr=67*;KCNQ1 sel pot=79*;KCNQ2 pot conf=56*;Kir21 spec=-26;KCNQ2 W236L MoA=i
